This is a sample that favours compounds with a hit; in the whole collection about 19% have one here.
ELG1 repair inh: ELG1-dependent DNA repair inhibition; HEK293T ELG1-luciferase reporter, luminescence, 16 h; DNA damage induced by 5-fluorouridine; Potency, µM (top dose mostly 46.1 µM), for the others: at the top dose activity change, negative = inhibition, usual class: inhibitors; 330,000 tested, 2.3% active; AID 504467; further: potency means the concentration at half of the fitted maximal effect; nearly all actives have a fitted effect of over 55% in size
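Step one: seed 2,000 cells per well. Step two: pin-transfer compound or DMSO alongside 5-fluorouridine. Step three: incubate 16 hr, 37 °C, 5% CO2. Step four: add ONE-Glo, wait 30 min, read luminescence.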
TDP1 cell noCPT: qHTS for Inhibitors of human tyrosyl-DNA phosphodiesterase 1 (TDP1): qHTS in cells in absence of CPT. Potency, µM (series often up to 46.2 µM), inactives show at the highest dose activity change, negative = growth inhibition, most hits filed as inhibitors. 420,000 tested, 15% active. DT40 Tdp1-/- hTDP1 cells, no CPT, ATP luminescence, 48 h; further: potency means the concentration at half of the fitted maximal effect; nearly all actives have a fitted effect of over 55% in size
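Chicken DT40 Tdp1-/- cells complemented with human TDP1, screened without camptothecin (DMSO vehicle only), 400 cells/well. Compounds pin-transferred, cells incubated at 37 °C for at least 48 hr. Growth read as ATP-dependent luminescence (CellTiter-Glo, 30 min at RT).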
DT40 TDP1 CPT: DT40-hTDP1 cell growth loss with CPT; chicken DT40 Tdp1-/-;hTDP1 cells + 20 nM CPT, ATP luminescence, 48 h; Potency, µM (doses to about 46.2 µM), inactives show at the top dose activity change, negative = growth inhibition, usual class: inhibitors; 420,000 tested, 12% active; AID 686979; further: potency means the concentration at half of the fitted maximal effect; nearly all actives have a fitted effect of over 55% in size
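Chicken DT40 Tdp1-/- cells stably complemented with human TDP1 were seeded at 400 cells/well in medium containing 20 nM camptothecin, exposed to pin-transferred compounds, and grown at 37 °C for at least 48 hr. Viability was read as ATP luminescence.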
IL1B secr inh: blocks inflammasome-driven IL-1 beta release; THP-1 LPS/ATP IL-1B secretion, AlphaLISA, 16 h; stronger effect = lower value; activity change, % at 57.5 µM; 360,000 tested, 4.7% active; in the data active means activity change below about -50%; inconclusive means mostly about -30% to -49%
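Secreted IL-1B measured by AlphaLISA bead assay after 16 h compound exposure of THP-1 cells; compounds (final up to 57.5 uM) added 1 h before LPS (250 ng/mL) and ATP (1.25 mM) stimulation; lower signal means less secretion.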
HT1080 IDH1KD tx: HT-1080 IDH1 knockdown cell toxicity (counter line); HT-1080 IDH1 knockdown viability, ATP luminescence, 48 h; Potency, µM (doses to about 46.1 µM), without a hit: at the top dose activity, negative = toxicity, usual class: cytotoxic; 360,000 tested, 2% active; AID 686971;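 further: potency means the concentration at half of the fitted maximal effect; 0% = DMSO wells and -100% = cell-free medium wells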
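In this qHTS, HT-1080 cells depleted of IDH1 are exposed for 48 h at 37 °C to compound titrations. Toxicity is scored from CellTiter-Glo luminescence, with DMSO as full viability and medium alone as none.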
HT1080-NT tox: kills 2HG-producing HT-1080-NT fibrosarcoma cells; HT-1080-NT fibrosarcoma viability, CellTiter-Glo ATP luminescence, 48 h; Potency, µM (series often up to 46.1 µM), inactives show at the highest dose activity, negative = less viability, most hits filed as cytotoxic; 360,000 tested, 1.6% active; AID 686970;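 further: NT is the 2HG producing partner of a matched IDH1 knockdown line; potency means the concentration at half of the fitted maximal effect; 0% = DMSO-treated cells and -100% = media-only wells without cells; nearly all actives have a fitted effect of over 55% in size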
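Luminescent CellTiter-Glo readout after 48 hours of compound exposure at 37 degrees C defined viability of HT-1080-NT cells. Activity was normalized to DMSO wells and cell-free media wells; concentration-response curves were fitted and assigned curve classes.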
Active calls of the source: *; u = inconclusive; x = no result given; [ ] = remark or other dose. Unless noted, the call rests on the fitted dose curve; in most records, active means well fitted curve in the direction sought with a large enough effect; inconclusive means small, poorly fitted or top-dose-only effect, or another doubt; inactive means no such curve, though single readings can be large; an effect the other way counts as inactive or inconclusive. Unless noted, on the % scale 0 is the no-effect control and ±100 the full control effect.

SMILES | ELG1 repair inh | TDP1 cell noCPT | DT40 TDP1 CPT | IL1B secr inh | HT1080 IDH1KD tx | HT1080-NT tox
CC[N+](C)(C)c1ccc(/C=C/c2ccncc2)cc1 | x | 0.63µM* | 0.71µM* | x | x | x
CC(C)c1ccc(OCC(=O)Nc2ccc(OC(F)(F)F)cc2)cc1 | 11% | -28% | -11% | -4 | 7% | 9%
COc1ccc(-c2cn3c(n2)sc2cc(C(=O)NCCC4=CCCCC4)ccc23)cc1 | x | 13µM* | u | x | x | x
Cc1cccc(NC(=O)c2ncn3c2C(=O)N[C@H](C)C3)c1 | x | u | -17% | -21 | 1% | -7%
CC(=O)Nc1ccc(NC(=O)CN2C(=O)CCc3cc(S(=O)(=O)N4CCCCC4)ccc32)cc1 | x | -18% | -4% | x | x | x
COCCCn1c(SCc2ccccc2F)nc2c(sc3ccccc32)c1=O | x | 15µM* | u | x | x | x
COc1cc(-c2cnc3c(NC=O)cc(-c4cccc(C(=O)NCCN(C)C)c4)cn23)cc(OC)c1OC | x | 15µM* | u | 129 | -1% | 5%
COc1ccc(CC(N)c2csc(NC(=O)c3cc(C(C)(C)C)oc3C)n2)cc1 (stereo unspecified) | x | u | 23µM* | -57* | 21µM* | 21µM*
CCOc1ccc(/C=N/NC(=O)c2[nH]ncc2Br)c(O)c1 | u | 5.2µM* | 5.2µM* | 135 | 5.2µM* | 7.3µM*
O=C(Nc1ccccc1)C1=C[C@@H](c2ccc3c(c2)OCO3)C[C@@H](OCCCCO)O1 | x | -13% | -23% | -16 | 1% | 7%
COC(=O)c1c(C(=O)OC)c(-c2cccc(F)c2)n2c1CS(=O)(=O)C2 | 0% | 15% | -3% | 8 | 1% | -2%
Cc1ccc(C(=O)c2c3ccccc3[n+]([O-])n2CCC(N)=O)cc1 | 21% | -9% | 2% | 18 | 7% | 4%
CCOc1ccc(/C=N/NC(=O)c2cccc3ccccc23)c(OCC)c1 | 4% | -1% | -13% | 51 | 0% | 6%
O=C(N/N=C/c1cccc2ccccc12)c1n[nH]c2c1CCCC2 | 11% | 4.1µM* | 4.6µM* | 60 | 1.5µM* | 1.5µM*
COc1ccc(/C=N/N(c2ccccc2)c2ccccc2)cc1O | 19% | 5% | -2% | -25 | -6% | -1%
COc1ccc(CC(N)c2csc(NC(=O)Nc3ccccc3Cc3ccccc3)n2)cc1 (stereo unspecified) | x | 16µM* | 21µM* | -52* | u | u
CCOC(=O)CC(=O)CSc1nc2sc(C)cc2c(=O)n1Cc1ccco1 | u | 23µM* | 16µM* | 12 | -3% | 3%
CC(C)SC1=NC(C)(C)C=C(/C=C/c2ccc(Cl)cc2Cl)N1 | -20% | u | u | -113* | u | u
Cc1c(C(=O)OC2CCC(C)CC2)[nH]c2c1C(=O)CC(c1ccccc1Cl)C2 (stereo unspecified) | x | 4.6µM* | 5.2µM* | x | x | x
CCN(CC)c1cc(C(F)(F)F)nc(-c2ccccn2)n1 | u | u | u | -9 | u | u
Clc1ccc(CSc2nnc(NC3=NCCCCC3)s2)cc1 | -15% | 10µM* | u | -4 | -11% | -4%
Cc1cnc(-n2ncc(C(=O)NCC3CCCN(C)C3)c2C)nc1-c1cccs1 (stereo unspecified) | x | -13% | -11%[9.04 µM] | x | x | x
CCN(CC)S(=O)(=O)c1ccc2oc(C(=O)NCCN3CCOCC3)c(C)c2c1 | -3% | u | 2% | 34 | 13% | 11%
Cc1cccc(CSc2ccc(S(=O)(=O)N3CCCC3)cn2)c1 | -7% | -30% | -20% | 16 | -3% | -10%
COC(=O)c1cn(NC(=O)c2cnccn2)c(=O)c2ccccc12 | -20% | 7.3µM* | 7.3µM* | 170 | u | u
SMILES | ELG1 repair inh | TDP1 cell noCPT | DT40 TDP1 CPT | IL1B secr inh | HT1080 IDH1KD tx | HT1080-NT tox
COc1ccc(OC)c(-c2csc(NC(=O)C3=NN(c4ccccc4)C(=O)CC3)n2)c1 | u | 21µM* | -23% | 52 | -16% | -14%
CCOC(=O)C1(Cc2ccccc2)CCN(Cc2ccc3cc(NC(C)=O)ccc3n2)CC1 | -8% | u | -26% | u | -1% | -22%
CC1(C)CC(=O)C=C(NCc2ccccc2)C1 | 0% | 1% | -1% | -5 | 0% | 1%
COc1ccc(Nc2cc(C(=O)NCc3ccccc3)c3ccccc3n2)cc1 | x | -26% | u | x | x | x
CCCn1c(=N)c(C(=O)NC2CCCCC2)cc2c(=O)n3cc(C)ccc3nc21 | x | 9% | 0% | x | x | x
COc1cc(-c2c(OC)cccc2OC)cc2c1OCCN(Cc1cn[nH]c1-c1ccc(Cl)cc1)C2 | x | -24% | -2% | x | x | x
CCOc1ccc(CCNC(=O)c2c(C)oc3ncn(CC(C)C)c(=O)c23)cc1OCC | x | u | -28% | x | x | x
CC(C)(C)C(=O)/C=c1\s/c(=C\c2ccc(-c3ccc([N+](=O)[O-])cc3)o2)c(=O)n1CC(=O)NC(N)=O | u | 23µM* | u | 40 | -15% | -20%
COc1ccccc1N1CCN(C(=O)Cn2c(=O)oc3cc(S(=O)(=O)N4CCCC4)ccc32)CC1 | -1% | u | u | -11 | -4% | 0%
CCOC(=O)/C=C(C)\C=C\c1c[nH]c2ccccc12 | -9% | 29µM* | -6% | -64* | u | u
Nn1c(SCC(=O)NC2CCCCCC2)nnc1-c1ccco1 | x | -2% | -20% | -4 | 0% | 1%
CN(C)CCCN(C(=O)c1ccc(Cl)s1)c1nc2cc3c(cc2s1)OCO3 | u | u | u | -98* | u | 18µM*
CCOC(=O)c1ccc(NC(=O)Nc2ccon2)cc1 | u | 0.018µM* | 0.0073µM* | 82 | 0.92µM* | 0.58µM*
Cc1ccc(C(=O)Nc2ccccc2[N+](=O)[O-])cc1S(=O)(=O)N1CCOCC1 | -2% | u | 4% | -64* | u | u
COC(=O)C(C)Sc1snnc1-c1ccccc1 (stereo unspecified) | u | -23% | -17% | 9 | 19% | 9%
O=C(NC1CCCC1)C1c2ccccc2OCC(=O)N1Cc1ccco1 (stereo unspecified) | x | -5% | 1% | 27 | 7% | 19%
CC(/C=C(\NC(=O)c1ccccc1)C(=O)N=Nc1c(O)[nH]c2ccc(C)cc12)=C\c1ccccc1 | u | 8.2µM* | 8.2µM* | -8 | -1%[9.24 µM] | -7%
COc1cc(O)c(C(CC(=O)N2CCN(c3ccccc3)CC2)c2ccc3c(c2)OCO3)c(OC)c1 (stereo unspecified) | 14% | u | u | -18 | 2% | 10%
Cc1ccc(Nc2nc3nonc3[nH]c2=O)cc1Cl | u | 26µM* | 16µM* | -17 | u | u
